Among the data in PubChem BioAssay are inhibition and activation values, retold here.

Values without a mark were called inactive. The list shows a part of the results. The source made the active and inactive calls.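 The calls were made as follows, unless noted: active = inhibition above the hit cutoff set in the earlier primary screen (cut at about 27% in these data); inactive = the rest.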

Assay [1] has as its target Protein phosphatase methylesterase 1 (Homo sapiens) (UniProt Q9Y570). In words: PME-1 inhibitor activity retest, confirmation, biochemical, fluorescence polarization, FP-Rh probe, triplicate (AID 2171).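 Also: 0% = enzyme with DMSO and 100% = wells lacking PME-1.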 To be noted: recombinant PME-1, FP-Rh probe fluorescence polarization; at 5.9 µM; active compounds read high. For orientation: Polarisation of emitted light reports the rotation of a fluorescent probe.

The target in assay [2] is Bcl-2-like protein 1 (Homo sapiens) (UniProt Q07817). Description: Bcl-xL inhibitors blocking Bim BH3 binding, confirmation, counter-screen for MCL1 inhibitor project, biochemical, fluorescence polarization (AID 2166;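 active = inhibition above a cutoff equal to the mean inhibition of all tested compounds plus 3 SD, cut at about 30% in these data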). To be noted: GST-Bcl-xL / FITC-Bim BH3 peptide FP binding; at 10.9 µM; active compounds read high. On the technique in general: The purpose of a counterscreen is to sort out artefacts and off-target activity.

Assay [3] deals with Induced myeloid leukemia cell differentiation protein Mcl-1 (Homo sapiens) (UniProt Q07820). Description: inhibitors of MCL1 binding to BIM-BH3, confirmation, biochemical, fluorescence polarization, triplicate (AID 2168;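 active = inhibition above the average of all tested compounds plus 3 SD, cut at about 40% in these data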;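 also: 0% = DMSO wells and 100% = unlabeled Bim-BH3 control peptide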). To be noted: GST-MCL1 / FITC-Bim-BH3 fluorescence polarization; at 10.9 µM; active compounds read high.
Assay [4] addresses Platelet-activating factor acetylhydrolase (Homo sapiens) (UniProt Q13093). Description: pPAFAH (PLA2G7) enzyme inhibitors, confirmation, biochemical, fluorescence polarization, human (AID 463230;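 active = mean inhibition of the triplicate above the hit cutoff set for the earlier primary screen, cut at about 25% in these data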;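 also: 0% = enzyme with DMSO and 100% = wells lacking pPAFAH enzyme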). To be noted: recombinant pPAFAH, FP-Rh probe fluorescence polarization; at 3.39 µM; active compounds read high.
Assay [5] addresses Glutathione S-transferase omega-1 (Homo sapiens) (UniProt P78417). In words: GSTO1 inhibitor hit confirmation, counter-screen for RBBP9 inhibitor project, biochemical, fluorescence polarization, triplicate (AID 2176;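 active = inhibition above the primary screen's cutoff, its mean inhibition plus 3 SD, cut at about 35% in these data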;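 also: loss of polarization as inhibitors block binding of rhodamine sulfonate ester activity probe; 0% = GSTO1 with DMSO and 100% = wells lacking GSTO1 enzyme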). To be noted: recombinant GSTO1, probe fluorescence polarization; at 5.96 µM; active compounds read high.
Assay [6] deals with Protein-arginine deiminase type-4 (Homo sapiens) (UniProt Q9UM07). Description: human PAD4 inhibitors, confirmation, biochemical, fluorescence polarization (AID 488796;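 active = mean inhibition across replicates above the hit cutoff set by the earlier primary screen, cut at about 15% in these data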;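 also: inhibitors block active-site labeling by the probe so polarization falls; 0% = PAD4 with probe and DMSO and 100% = probe without PAD4 enzyme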). To be noted: recombinant PAD4, RCA probe fluorescence polarization; at 6.36 µM; active compounds read high.
In assay [7] the target is Platelet-activating factor acetylhydrolase IB subunit alpha1 (Homo sapiens) (UniProt Q15102). In words: PAFAH1B3 enzyme inhibitors, confirmation, biochemical, fluorescence polarization, human (AID 493032;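 active = average inhibition over triplicate runs above the hit cutoff set in the earlier primary screen, cut at about 25% in these data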;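 also: 0% = enzyme with DMSO and 100% = wells lacking PAFAH1B3 protein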). To be noted: recombinant PAFAH1B3, FP-Rh activity-based probe, at 3.39 µM, active compounds read high.
Assay [8] concerns HIV-1 integrase (multimerization). In words: HIV-1 IN multimer formation enhancers, counter-screen for LEDGF/p75 integration inhibitor project, biochemical, TR-FRET (AID 1053131; in the data active = activation above about 8.9%). To be noted: TR-FRET HIV-1 integrase multimerization, at 7.7 µM, active compounds read high.
Assay [9] in a line: TR-FRET optical interference artefacts, confirmation, artefact control for LEDGF/p75-dependent integration inhibitor project, biochemical, HIV-1 IN multimerization (AID 1053135;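 active = inhibition above the mean over all tested compounds plus 3 SD, which no compound reached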;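 also: 0% = integrase with antibodies and DMSO and 100% = antibodies without integrase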). To be noted: TR-FRET optical interference counterscreen, at 7.7 µM, active compounds read high. (In TR-FRET formats the signal depends on donor and acceptor labels being close together.)
For assay [10], the system named is HIV-1 integrase / human LEDGF/p75 complex. In words: inhibitors of HIV-1 IN-LEDGF/p75 DNA integration, confirmation, biochemical, TR-FRET (AID 1053136; in the data active = inhibition above about 14%). To be noted: TR-FRET LEDGF/p75-dependent HIV-1 integration, at 3.7 µM, active compounds read high.
For assay [11], the target named is Sphingosine 1-phosphate receptor 4 (Homo sapiens) (UniProt O95977). Description: S1P4 receptor antagonists, human, confirmation, cell-based (AID 1524; in the data active = inhibition above about 30%). To be noted: S1P4-expressing cell line, antagonist mode, reporter read-out; at 4.98 µM; active compounds read high.
Assay [12] has as its target Sphingosine 1-phosphate receptor 1 (Homo sapiens) (UniProt P21453). In words: S1P1 receptor antagonists, human, counter-screen for S1P4 antagonist project, cell-based (AID 1564; in the data active = inhibition above about 40%;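 also: receptor stimulated with S1P near its EC80; 0% = agonist stimulated wells and 100% = vehicle only wells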). To be noted: cell-based S1P1 antagonist counterscreen, at 4.98 µM, active compounds read high.

Sequence of Protein phosphatase methylesterase 1 (Homo sapiens) (Q9Y570 whole entry, looked up): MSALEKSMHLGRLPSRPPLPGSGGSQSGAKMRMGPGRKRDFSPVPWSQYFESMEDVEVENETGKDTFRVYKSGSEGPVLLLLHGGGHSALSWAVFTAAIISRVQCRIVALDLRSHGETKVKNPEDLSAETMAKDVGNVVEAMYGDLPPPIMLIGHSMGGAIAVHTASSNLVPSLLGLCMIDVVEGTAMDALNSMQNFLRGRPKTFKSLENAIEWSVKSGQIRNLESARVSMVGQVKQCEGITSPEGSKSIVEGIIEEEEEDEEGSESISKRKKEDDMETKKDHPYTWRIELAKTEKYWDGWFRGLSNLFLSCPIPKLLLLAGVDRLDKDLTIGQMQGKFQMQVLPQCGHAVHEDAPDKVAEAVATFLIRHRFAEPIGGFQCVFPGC
Sequence of Bcl-2-like protein 1 (Homo sapiens) (Q07817 whole entry, looked up): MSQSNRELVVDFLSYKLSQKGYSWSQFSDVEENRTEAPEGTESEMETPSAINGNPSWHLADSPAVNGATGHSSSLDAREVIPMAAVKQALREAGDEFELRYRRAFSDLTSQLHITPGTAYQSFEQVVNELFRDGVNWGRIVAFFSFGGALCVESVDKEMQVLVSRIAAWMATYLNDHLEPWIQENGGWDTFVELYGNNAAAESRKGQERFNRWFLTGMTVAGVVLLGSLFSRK
Sequence of Induced myeloid leukemia cell differentiation protein Mcl-1 (Homo sapiens) (Q07820 whole entry, looked up): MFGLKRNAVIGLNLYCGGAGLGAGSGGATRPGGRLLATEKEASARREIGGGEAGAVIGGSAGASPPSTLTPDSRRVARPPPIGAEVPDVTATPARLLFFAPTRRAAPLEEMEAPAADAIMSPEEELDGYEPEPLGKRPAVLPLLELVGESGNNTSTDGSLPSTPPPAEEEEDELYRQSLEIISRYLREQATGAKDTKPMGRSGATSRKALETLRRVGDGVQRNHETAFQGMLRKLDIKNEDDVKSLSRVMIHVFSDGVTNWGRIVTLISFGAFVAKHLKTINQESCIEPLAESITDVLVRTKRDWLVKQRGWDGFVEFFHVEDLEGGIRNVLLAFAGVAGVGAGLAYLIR
Sequence of Platelet-activating factor acetylhydrolase (Homo sapiens) (Q13093 whole entry, looked up): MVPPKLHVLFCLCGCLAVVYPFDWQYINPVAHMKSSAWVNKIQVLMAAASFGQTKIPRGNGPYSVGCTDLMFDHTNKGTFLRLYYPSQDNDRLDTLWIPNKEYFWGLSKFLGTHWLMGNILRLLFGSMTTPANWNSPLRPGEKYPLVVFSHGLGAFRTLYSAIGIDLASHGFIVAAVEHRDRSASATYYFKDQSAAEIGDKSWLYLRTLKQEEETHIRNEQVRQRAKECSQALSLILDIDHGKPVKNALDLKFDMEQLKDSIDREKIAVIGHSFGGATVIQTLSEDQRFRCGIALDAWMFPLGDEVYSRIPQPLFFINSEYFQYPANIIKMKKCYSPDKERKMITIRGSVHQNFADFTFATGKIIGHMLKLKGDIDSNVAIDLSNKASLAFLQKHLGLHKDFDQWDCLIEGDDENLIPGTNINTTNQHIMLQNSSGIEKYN
Sequence of Sphingosine 1-phosphate receptor 4 (Homo sapiens) (O95977 whole entry, looked up): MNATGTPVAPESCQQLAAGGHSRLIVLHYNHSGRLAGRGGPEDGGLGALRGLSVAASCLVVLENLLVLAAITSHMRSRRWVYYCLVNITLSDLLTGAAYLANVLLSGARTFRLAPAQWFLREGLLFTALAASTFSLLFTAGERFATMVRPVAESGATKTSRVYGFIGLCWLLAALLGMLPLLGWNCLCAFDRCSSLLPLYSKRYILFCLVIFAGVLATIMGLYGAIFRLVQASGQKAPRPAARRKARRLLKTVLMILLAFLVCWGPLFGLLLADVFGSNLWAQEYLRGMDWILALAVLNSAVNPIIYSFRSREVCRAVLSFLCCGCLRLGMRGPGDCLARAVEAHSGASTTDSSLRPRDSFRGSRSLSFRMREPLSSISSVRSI
Sequence of Protein-arginine deiminase type-4 (Homo sapiens) (Q9UM07 whole entry, looked up): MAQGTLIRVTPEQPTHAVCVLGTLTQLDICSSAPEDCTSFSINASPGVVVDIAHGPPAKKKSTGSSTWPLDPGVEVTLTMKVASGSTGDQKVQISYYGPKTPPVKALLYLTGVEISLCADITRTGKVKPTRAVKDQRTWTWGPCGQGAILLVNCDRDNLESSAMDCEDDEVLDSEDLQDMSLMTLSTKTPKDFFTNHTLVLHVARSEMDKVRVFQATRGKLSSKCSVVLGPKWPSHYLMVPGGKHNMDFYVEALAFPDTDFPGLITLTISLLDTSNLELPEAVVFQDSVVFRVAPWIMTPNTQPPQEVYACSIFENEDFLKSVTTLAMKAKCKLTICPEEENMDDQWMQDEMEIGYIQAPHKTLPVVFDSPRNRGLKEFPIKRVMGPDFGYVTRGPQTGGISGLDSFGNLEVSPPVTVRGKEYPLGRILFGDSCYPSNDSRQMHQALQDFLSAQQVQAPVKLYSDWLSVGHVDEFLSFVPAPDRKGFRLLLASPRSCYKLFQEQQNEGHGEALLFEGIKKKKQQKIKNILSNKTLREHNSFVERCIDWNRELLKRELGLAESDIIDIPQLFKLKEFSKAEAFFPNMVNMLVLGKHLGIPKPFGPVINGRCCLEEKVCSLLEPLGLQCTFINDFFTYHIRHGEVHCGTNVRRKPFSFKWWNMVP
Sequence of Glutathione S-transferase omega-1 (Homo sapiens) (P78417 whole entry, looked up): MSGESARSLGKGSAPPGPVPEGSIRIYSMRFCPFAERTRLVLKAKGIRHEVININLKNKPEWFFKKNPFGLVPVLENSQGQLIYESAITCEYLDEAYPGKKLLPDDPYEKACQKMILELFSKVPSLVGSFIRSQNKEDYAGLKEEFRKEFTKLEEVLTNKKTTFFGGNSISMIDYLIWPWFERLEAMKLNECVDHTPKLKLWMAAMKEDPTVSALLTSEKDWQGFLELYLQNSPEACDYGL
Sequence of Platelet-activating factor acetylhydrolase IB subunit alpha1 (Homo sapiens) (Q15102 whole entry, looked up): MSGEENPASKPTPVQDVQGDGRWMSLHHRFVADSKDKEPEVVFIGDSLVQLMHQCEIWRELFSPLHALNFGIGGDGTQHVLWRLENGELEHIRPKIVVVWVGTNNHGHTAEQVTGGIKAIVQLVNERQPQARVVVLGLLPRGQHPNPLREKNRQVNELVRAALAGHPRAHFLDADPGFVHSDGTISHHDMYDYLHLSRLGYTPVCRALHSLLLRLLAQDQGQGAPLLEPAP
Sequence of Sphingosine 1-phosphate receptor 1 (Homo sapiens) (P21453 whole entry, looked up): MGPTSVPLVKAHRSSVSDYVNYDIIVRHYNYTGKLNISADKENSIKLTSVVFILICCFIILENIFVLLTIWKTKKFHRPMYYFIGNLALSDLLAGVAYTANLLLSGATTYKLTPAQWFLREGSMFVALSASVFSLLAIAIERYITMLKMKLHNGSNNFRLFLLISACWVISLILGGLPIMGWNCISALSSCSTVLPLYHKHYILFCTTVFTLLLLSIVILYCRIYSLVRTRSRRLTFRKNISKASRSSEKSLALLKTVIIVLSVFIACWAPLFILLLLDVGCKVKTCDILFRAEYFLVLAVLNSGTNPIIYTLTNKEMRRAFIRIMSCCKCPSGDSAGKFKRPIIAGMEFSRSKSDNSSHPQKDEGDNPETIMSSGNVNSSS

On to `COC(=O)c1nc(-c2ccc3c(n2)C(=O)C(N)=C(OC)C3=O)c(N)c(-c2ccc(OC)c(OC)c2O)c1C`, for which, in assay [1], the inhibition is 67.4% (active).

For `N#Cc1ccccc1Cn1cc(C(=O)C2CC2)c2ccccc21`, the inhibition in assay [1] is 66.3% (active). Turning to `NP(=O)(OCC(F)(F)F)Oc1ccc(Cl)cc1` (stereo not drawn), in assay [1], the inhibition is 30.6% (active).

Turning to `CC(=O)c1ccc2c(c1)C1C(Cl)C(Sc3ccccc3[N+](=O)[O-])CC1C(C(=O)O)N2` (stereo not drawn), in assay [1], the inhibition is 25.9%. The same measure, in the same setting: next, `Cc1ccc(C(O)P(=O)(Oc2ccccc2)Oc2ccccc2)cc1` (stereo not drawn): 59.9% (active). Still for that read-out and setting: next, `CC(C)C(=O)c1cn(Cc2ccccc2C#N)c2ccccc12`: 62.8% (active). The same measure, in the same setting: for `Cc1ccccc1NP(=O)(Oc1ccccc1F)Oc1ccccc1F` the value was 43.5% (active); for `C[n+]1c2ccccc2nc2ccc(NCCO)cc21`, 35% (active).

Turning to `COc1ccc(N2C(=O)/C(=C/c3ccco3)C(=O)NC2=S)cc1`, the figures for the inhibition in [2], in assay [3] and in assay [4] were 50.7% (active), 55.3% (active) and 17.3%, respectively.

Consider `O=C1NC(=O)N(c2ccccc2)C(=O)/C1=C/c1ccc([N+](=O)[O-])s1`, for which the inhibition is 36.9% (active) in assay [2], 66.3% (active) in assay [3] and 44% (active) in assay [4]. In the case of `CCOC(=O)c1c(N)n(Cc2ccccc2)c2nc3ccccc3nc12`, the inhibition in [5] is 13.8%; in assay [6] it was -4.66%; in assay [7], 8.51%; in assay [9], 2.59%; in [10] it was -1.64%. The activation in [8] is -0.51%. On to `CCC(=O)c1cn(Cc2ccccc2C#N)c2ccccc12`, for which the inhibition in assay [1] is 19.9%. On the same count and under the same terms, next, `Cc1oc(-c2ccccc2)nc1CN1C(=O)CN=C(c2ccccc2)c2ccccc21`: 66.1% (active). For the compound `COc1cccc(N2C(=O)NC(=O)/C(=C\c3cn(C)c4ccccc34)C2=O)c1`, in [2], the inhibition was 189% (active). As to `C[n+]1c(-c2ccccc2)c2cc(N)ccc2c2ccc(N)cc21`, the inhibition in [1] was 83.5% (active). For `Cc1c(C(=O)O)cccc1-n1c(C)cc(/C=C2\C(=O)NC(=O)N(c3ccc4c(c3)OCO4)C2=O)c1C`, the activation in assay [8] was 0.15%. In addition, the inhibition is -0.77% in assay [9] and 22.9% (active) in [10]. `O=c1c2ccccc2nc(/C=C/c2ccc(O)c(O)c2)n1-c1ccccc1`: the inhibition in assay [1] was -7.92%. With `COc1ccc(-n2c(/C=C/c3ccc(O)c(O)c3)nc3ccccc3c2=O)cc1`, the inhibition in assay [1] is -10.6%. Still for that read-out and setting: for `CC1Oc2cc3c(-c4c(O)cc(O)c5c(O)c6c(cc45)OC(C)C(C)C6=O)c(O)cc(O)c3c(O)c2C(=O)C1C` (stereo not drawn) the value was 53.6% (active). For the compound `CN(C)CC1Oc2ccccc2OC1(O)c1ccccc1` (stereo not drawn), the inhibition in assay [11] was 100% (active); in assay [12] it was 23.3%. With `CCN(CC)S(=O)(=O)c1cc(NC(=O)C(C)N2CC=C(c3ccccc3)CC2)ccc1C` (stereo not drawn), in [1], the inhibition was 43.7% (active).

For orientation: inhibition means the drop in the measured response relative to a control, in per cent.
